Assay outcomes: PubChem, several laboratories
Mcl1 Bid PPI = disrupts binding of human Mcl-1 to Bid peptide; actives 0.97% (n = 220,000); inhibition, % at 21.7 µM; TR-FRET Mcl-1/Bid-Dy647 peptide binding, 1536-well; AID 1021; Q07820;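 active = compounds that cut the binding signal by more than half at the single screening dose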;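 note: His-tagged Mcl-1 with europium anti-His antibody binding Bid BH3 peptide; 0% = Mcl-1 plus peptide wells and 100% = peptide-only wells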
TLR9-MyD88 block = TLR9-MyD88 interaction inhibition | CHO BLA complementation TLR9-MyD88, CCF4 FRET ratio | actives 0.21% (n = 340,000) | inhibition, % at 4.98 µM;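 active = inhibition above the mean over all tested compounds plus 3 SD, cut at about 21% in these data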;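 note: 0% = DMSO only wells and 100% = clavulanate BLA inhibitor control wells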
Mcl1 Noxa PPI = disrupts binding of human Mcl-1 to Noxa peptide; Q07820; TR-FRET Mcl-1/Noxa peptide binding, 2 h; inhibition, % at 21.7 µM; actives 1.5% (n = 220,000); AID 1022;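 active = compounds that cut the protein-peptide binding signal by more than 50% relative to plate controls in a single-dose test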;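 note: His-tagged Mcl-1 with rhodamine Noxa BH3 peptide and terbium anti-His antibody; 0% = Mcl-1 plus Noxa peptide wells and 100% = peptide-only wells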
Bim-Mcl-1 = human Bim-Mcl-1 interaction inhibition. Q07820. Bead-based flow cytometry, Bim peptide-Mcl-1 binding. inhibition, % at 10 µM. actives 0.1% (n = 190,000); in the data active = inhibition above about 40%;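 note: 0% = no compound tracer wells and 100% = peptide blocker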
TLR4 MyD88 comp = blocks binding of human TLR4 to MyD88; HeLa CL3-4 TLR4/MyD88 BLA complementation, FRET ratio; inhibition, % at 8.4 µM; actives 0.18% (n = 200,000); in the data active = inhibition above about 25%;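 note: 0% = vehicle and 100% = reference inhibitor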
NOD2-RIPK2 inh = blocks binding of human NOD2 to RIPK2. AID 624267. CHO BLA complementation NOD2-RIPK2, CCF4 ratio. O43353. inhibition, % at 4.98 µM. actives 0.38% (n = 360,000); in the data active = inhibition above about 21%;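 note: 0% = vehicle only and 100% = reference blocker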
Target sequence (O43353 whole entry, looked up): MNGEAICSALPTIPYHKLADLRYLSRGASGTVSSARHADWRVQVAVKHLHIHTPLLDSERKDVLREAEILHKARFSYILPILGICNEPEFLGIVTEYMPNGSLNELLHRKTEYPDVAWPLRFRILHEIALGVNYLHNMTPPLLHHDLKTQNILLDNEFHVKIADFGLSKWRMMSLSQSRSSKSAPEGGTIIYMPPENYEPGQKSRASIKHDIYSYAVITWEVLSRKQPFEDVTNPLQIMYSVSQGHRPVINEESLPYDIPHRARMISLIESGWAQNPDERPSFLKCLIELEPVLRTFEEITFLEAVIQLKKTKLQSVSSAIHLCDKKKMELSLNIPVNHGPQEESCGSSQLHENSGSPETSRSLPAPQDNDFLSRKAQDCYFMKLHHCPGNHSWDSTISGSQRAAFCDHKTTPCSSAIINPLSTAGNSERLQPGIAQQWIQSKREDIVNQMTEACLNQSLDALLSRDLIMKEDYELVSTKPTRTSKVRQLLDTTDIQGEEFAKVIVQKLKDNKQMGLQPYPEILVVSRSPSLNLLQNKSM
The depositor's hits bear a star; / = no result shown. An excerpt weighted towards active compounds, which were near 1.8% of everything screened.

SMILES	Mcl1 Bid PPI	TLR9-MyD88 block	Mcl1 Noxa PPI	Bim-Mcl-1	TLR4 MyD88 comp	NOD2-RIPK2 inh
N#CC1=C(N)N2C(=C(C#N)C1c1cccc(Br)c1)Nc1ccccc12 (stereo not drawn)	19.4	5.3	24.8	-4.0	5.2	8.5
COc1cccc(Nc2nc(NCC3CCCO3)c3ccccc3n2)c1 (stereo not drawn)	91.8*	-31.5	40.5	2.0	-3.4	-1.8
COc1cc(C2Nc3cccc4cccc(c34)N2)ccc1O	/	4.4	/	/	/	-8.8
COc1ccc(OC)c(NC(=O)COc2cc(O)c3c(c2)OC(C)(C)CC3=O)c1	/	/	/	/	/	-24.0
COc1ccc(OC)c(CN2CCN(CC(=O)Nc3ccccc3C(=O)NC3CC3)CC2)c1	/	-3.5	/	/	/	-3.4
O=c1/c(=C\c2cccnc2)sc2nc3ccccc3n12	14.2	-17.8	7.2	-4.0	4.0	3.1
Nc1nnc(CSCc2cccc(Br)c2)s1	-10.2	4.0	-4.1	0.0	-9.7	3.5
Cc1cccc(/C=C(\C(=O)O)c2ccc(S(=O)(=O)N3CCCC3)s2)c1	/	-4.6	/	/	/	-7.9
O=C(Nc1cc2c(oc1=O)CCCC2=O)c1ccc(Cl)cc1	-65.9	4.9	56.5*	-1.0	1.3	1.9
COc1ccc(CN2C(=O)/C(=C/c3ccc(-c4ccc(Cl)c(C(=O)O)c4)o3)SC2=S)cc1	99.2*	/	91.7*	13.0	-11.0	/
Cc1ccc2c(c1)c1c3n2CCCNC3CCC1 (stereo not drawn)	63.4*	-11.7	2.2	-6.0	12.8	2.7
CC1(C(=O)NS(=O)(=O)c2cccs2)CCN1C(=O)Cc1ccccc1 (stereo not drawn)	/	/	/	/	/	-0.6
COc1ccccc1NC(=O)COc1cc(Br)c(CNCCCN2CCOCC2)cc1OC	89.0*	6.7	43.2	2.0	13.1	-18.2
COc1ccccc1/C=C/C=N/NC(=O)c1cc(-c2ccco2)[nH]n1	-36.8	/	61.6*	/	/	-3.6
O=Cc1ccc(OCC(=O)Nc2ccccc2C(F)(F)F)cc1	-22.6	-1.5	2.5	1.0	10.9	-8.6
O=C(Nc1cccc(Oc2ccc(C(=O)O)c(C(=O)O)c2)c1)c1ccc(-c2ccccc2)cc1	-49.2	3.1	80.0*	/	/	-12.1
CCc1ccc(/C=C2\Oc3c(ccc(O)c3CN3CCN(C)CC3)C2=O)cc1	-4.3	-0.4	3.8	/	/	15.1
C=CCc1c(C)nc(SCCC)[nH]c1=O	3.0	-0.9	97.9*	-3.0	0.9	-8.0
O=C1OCc2cccc([N+](=O)[O-])c21	2.6	-4.4	0.0	-1.0	-9.4	-10.2
Cc1ccc(S(=O)(=O)c2ccc(C)cc2)cc1	-16.3	1.8	0.0	0.0	-1.6	4.0
CC1CCCC(C)N1CCNC(=O)C1CCN(S(=O)(=O)N2CCCCC2)CC1 (stereo not drawn)	101.8*	-6.1	9.6	-2.0	-7.6	-8.6
Cn1c2c(c(=O)n(C)c1=O)C(NS(=O)(=O)c1ccc(Cl)cc1)(C(F)(F)F)C(=O)N2 (stereo not drawn)	-107.0	-0.3	53.1*	1.0	10.8	4.4
Cc1cc2[nH]c3c(c[n+](C)c4ccccc34)c2cc1C	-42.4	7.1	33.2	20.0	17.2	8.0
Cc1ccccc1N(C)S(=O)(=O)c1ccc2[nH]cc(C(=O)NCC3CCCO3)c(=O)c2c1 (stereo not drawn)	65.7*	0.9	41.5	-1.0	11.6	-6.7
CN1CCC23c4ccccc4NC1C21CCN(C)C3Nc2ccccc21	/	6.1	/	/	/	-8.9
SMILES	Mcl1 Bid PPI	TLR9-MyD88 block	Mcl1 Noxa PPI	Bim-Mcl-1	TLR4 MyD88 comp	NOD2-RIPK2 inh
S=c1[nH]nc(-c2ccncc2)n1/N=C/c1cn(-c2ccccc2)nc1-c1ccc(Cl)cc1	-59.2	/	62.0*	/	/	-6.3
N#Cc1nc(-c2ccc(OCc3ccc(Cl)cc3)cc2)oc1NCc1cccnc1	23.1	0.5	56.9*	1.0	2.9	-11.8
COc1ccc(CNC(=O)COC(=O)c2ccc(S(=O)(=O)NCc3ccco3)cc2)cc1	/	-6.3	/	/	/	-3.3
CC1(C)Cc2c(c(-c3ccco3)nc3sc4c(NCCO)ncnc4c23)CO1	6.2	-1.2	54.5*	3.0	-6.5	0.4
Cc1ccc(/C=N/n2c(-c3cccs3)n[nH]c2=S)cc1	-41.6	-1.2	22.4	-1.0	5.5	5.6
CC(C)C(=O)NC(NC(=O)C(C)C)c1ccc([N+](=O)[O-])cc1	-1.3	0.4	-3.5	-6.0	-5.4	-17.5
O=C(NCC1CCCO1)c1cc(Br)c(Br)s1 (stereo not drawn)	/	-8.9	/	/	/	0.6
Cc1cccc(N2CSC3=C(C#N)C(c4ccc(C)o4)CC(=O)N3C2)c1 (stereo not drawn)	70.9*	/	107.5*	-11.0	-5.1	/
O=C(c1cc([N+](=O)[O-])ccc1Cl)N1CCN(Cc2ccccc2)CC1	/	-6.3	/	/	/	-1.3
CCOc1ccc(CN(C)CC(=O)Nc2ccc([N+](=O)[O-])cc2Cl)cc1	-9.7	1.9	2.8	-9.0	-13.1	-14.3
CCc1ccc(NC(=O)c2noc3c2CCC3)cc1	6.5	-9.5	40.7	-1.0	1.4	-32.2
COc1cc([N+](=O)[O-])ccc1NC(=O)COC(=O)c1ccc(NC(N)=O)cc1	61.2*	-5.3	72.3*	/	/	5.3
COc1ccc2[nH]c(=O)c(CN(C(=O)C3CCCO3)c3ccc(C)c(C)c3)cc2c1 (stereo not drawn)	100.4*	-9.1	-18.4	/	/	0.1
CC1=NN(c2ccc(C)cc2)C(=O)/C1=C/c1ccc(-c2cc([N+](=O)[O-])ccc2O)o1	/	6.0	/	/	/	0.6
CC(C)=CCc1c(O)cc2oc3c(CC=C(C)C)c(O)c(O)c(CC=C(C)C)c3c(=O)c2c1O	-50.9	9.9	60.1*	/	/	-0.1
O=C(CCC(=O)Nc1ccccc1)NNC(=O)CCc1ccccc1	0.3	5.4	6.9	-1.0	-0.9	-0.6
O=c1oc2cc(O)c(Cl)cc2c2ccccc12	-60.8	-12.0	53.8*	-1.0	-1.2	6.0
CN(C)c1ccc(/C=c2\sc3nc(-c4ccccc4)nn3c2=O)cc1	73.1*	/	78.8*	-4.0	-0.4	/
CCOc1c(O)ccc(/C=C2\SC(=S)NC2=O)c1[N+](=O)[O-]	-46.9	0.0	71.7*	0.0	6.2	-7.2
O=C(OCC(=O)N1CCCC1=O)C1COc2ccccc2O1 (stereo not drawn)	-2.7	7.9	57.5*	0.0	6.9	-1.8
COc1cccc(/C=N/NC(=O)C(=O)N/N=C/c2cccc(OC)c2O)c1O	-70.9	/	59.4*	3.0	1.2	-4.5
Nc1ccc2c(c1)OC1(CCCC1)O2	-16.6	-7.7	22.2	-2.0	4.9	-15.3
COC(=O)c1cc(C)[nH]c2c(C)cc3nc4ccccc4c3c12	6.2	3.2	11.2	/	/	11.2
OCc1ccccc1-c1cnc2cccnn12	/	/	/	/	/	-2.2
Cc1ccc2c(c1)/C(=N/O)CCS2	-43.1	-1.1	20.9	0.0	-5.0	-2.3
